In PubChem BioAssay (NCI):
Compounds without any hit were thinned out: in the full panel of roughly 79,000, 15% have a hit. Values without a mark were called inactive. Active and inactive are the calls of the source. No stated cut-off is given here; in the data, active means growth inhibition above about 70%; inactive means the rest.

Assay: NCI Yeast Anticancer Drug Screen. Data for the mgt1 strain (AID 153)
Settings: S. cerevisiae mgt1 mutant growth inhibition, active compounds read high
Method: Growth inhibition of yeast strains with defined genetic alterations is measured as a screen for potential anti-cancer activity. Selected strains with alterations in DNA damage repair or cell cycle control were exposed to compounds and growth inhibition was measured relative to vehicle treated controls. The strain used in this assay is mgt1

| Structure (SMILES) | growth inhibition (at 1.2 µM) | growth inhibition (at 3.7 µM) | growth inhibition (at 11.0 µM) | growth inhibition (at 33.0 µM) | growth inhibition (at 100.0 µM) |
| --- | --- | --- | --- | --- | --- |
| O=C(COC(=O)c1cc(O)c(O)c(O)c1)c1ccc(-c2ccccc2)cc1 | -1% | -1% | 0% | 46% | 39% |
| C[C@H](CCC(=O)NN)[C@H]1CC[C@H]2[C@@H]3CC[C@@H]4C[C@H](O)CC[C@]4(C)[C@H]3CC[C@]12C | 0% | -1% | 1% | -1% | 2% |
| CC(=O)Nc1ccc(SC(C)=O)cc1 | -55% | -45% | -32% | 44% | 86% (active) |
| CN=C(N)N/N=C/c1ccc2c(c1)Cc1ccccc1-2 | -11% | -2% | 1% | 14% | 92% (active) |
| Cn1c(=O)c2ccccc2c2ccccc21 | -1% | -3% | -1% | 35% | 51% |
| CC(=O)[O][Bi]([c]1ccccc1)[c]1ccccc1 | 28% | 30% | 40% | 89% (active) | 95% (active) |
| O=C1NC(=O)C2C3C=CC(C3)C12 (stereo not given) | -1% | 23% | 89% (active) | 96% (active) | 97% (active) |
| CC(=O)N/N=C/C(C)(C)C(C)(C)/C=N/NC(C)=O | 2% | -2% | -4% | -5% | 6% |
